A selection: hits, their analogues and other compounds. The true share with any hit is near 6.5%.
VACV mCherry inh – inhibitors of vaccinia virus infection (mCherry reporter signal); Vaccinia virus mCherry reporter infection, fluorescence; Potency, µM (highest dose often 36.5 µM), for the others: top-dose activity change, negative = inhibition, usual class: inhibitors; 310,000 compounds, 0.63% hits; calls by dose curve; tested in A549 cells; note: potency is the fitted concentration of half-maximal effect; nearly all actives have a fitted effect of over 35% in size
FMDV antiviral – antivirals against foot and mouth disease virus | AID 1159524 | 410,000 compounds, 1.2% hits | Potency, µM (titrated, usually from 57.9 µM), inactives show at the highest dose activity change, negative = inhibition, hits mostly inhibitors | FMDV antiviral cell-based qHTS; calls by dose curve; tested in HEK293T cells; note: read-out not given here; potency is the fitted concentration of half-maximal effect; nearly all actives have a fitted effect of over 45% in size
Vaccinia Venus – vaccinia inhibition (Venus reporter) | 330,000 compounds, 0.46% hits | Vaccinia virus Venus reporter expression, fluorescence | Potency, µM (top dose mostly 36.5 µM), without a hit: top-dose activity change, negative = inhibition, most hits filed as inhibitors; calls by dose curve; tested in A549 cells; note: potency is the fitted concentration of half-maximal effect; nearly all actives have a fitted effect of over 30% in size
Marburg entry inh – inhibitors of Marburg virus binding or cell entry; Marburg virus pseudotyped entry inhibition, cell reporter; Potency, µM (highest dose often 37.8 µM), inactives show at the top dose activity change, negative = inhibition, most hits filed as inhibitors; 300,000 compounds, 1.8% hits; AID 540276; calls by dose curve; tested in HEK293 cells; note: potency is the fitted concentration of half-maximal effect
Lassa entry inh – inhibitors of Lassa virus binding or cell entry | Lassa virus pseudotype entry inhibition, cell reporter | Potency, µM (highest dose often 37.9 µM), for the others: at the top dose activity change, negative = inhibition, usual class: inhibitors | 300,000 compounds, 1.2% hits; calls by dose curve; tested in HEK293 cells; note: potency is the fitted concentration of half-maximal effect; nearly all actives have a fitted effect of over 50% in size
HCMV antiviral – inhibitors of human cytomegalovirus | 410,000 compounds, 4.5% hits | activity change, negative = inhibition, % at 57.5 µM | HFF cells, HCMV-luciferase reporter, 72 h; hits give low values | AID 1259415; in the data active = activity change below about -60%; inconclusive = no clear call, values can overlap the other calls; inactive = above about -39%
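Cell-based, HFFs, 1000 cells/well, 16 h 37C; cpds in DMSO + HCMV-luc, MOI 1 PFU/cell; 72 h 37C; OneGlo luminescence after 5 min RT; norm. to buffer vs Salinomycin 10uM.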
An asterisk follows results filed as active; i = inactive; ? = inconclusive; . = no result shown; ! = not active in a repeat; [ ] = another dose, or the depositor's remark. % is set by controls: 0 for no effect and ±100 for the full control effect.

SMILES | VACV mCherry inh | FMDV antiviral | Vaccinia Venus | Marburg entry inh | Lassa entry inh | HCMV antiviral
NC1=NC(=O)/C(=C\c2ccc(-c3ccccc3[N+](=O)[O-])o2)S1 | i | . | -2% | . | . | .
CCOc1cc(CNc2ccc(O)cc2)cc(Br)c1OCc1ccccc1 | ? | ? | ? | ? | -7%[46.1 µM] | -104*
CCOC(=O)[C@@H]1CCN(Cc2ccccc2)C[C@H]1c1ccccc1 | -14% | -25% | -5% | ? | -5% | -37
O=C(Nc1ccc(Nc2ccccc2)cc1)N1CCOCC1 | -7% | 4% | 4% | 15% | 4% | -63*
COc1ccc2c(c1)[C@@]1(OCCC=C[C@@H]1C)C(=O)N2CC=C(C)CCC=C(C)C | . | . | . | -10%[14.2 µM] | . | .
CCOC(=O)c1c(C)[nH]c(C)c1C(=O)CSc1nc2ccccc2c(=O)n1-c1ccc(Cl)cc1 | -14% | 0% | ? | ? | ? | ?
COC(=O)c1[nH]c2c(c1C)C(=O)CC(c1ccc(OC)cc1)C2 (stereo unspecified) | 1% | -6% | 4% | -4%[46.1 µM] | -18%[46.1 µM] | -19
N#Cc1c(NCCN)nc(NCc2ccccc2)c2c1CCN(Cc1ccccc1)C2 | -8% | -17% | -21% | ? | 7% | .
COc1ccc(CCN(C)C(=O)CN2C(=O)NC3(CCCCC3C)C2=O)cc1OC (stereo unspecified) | i | -12% | -9% | 20% | -8% | 3
Cc1nc(NCc2cccc3c2OCO3)sc1-c1ccn(CC2CCCN(C)C2)n1 (stereo unspecified) | -7% | 34% | 12% | . | . | .
COc1ccc(OC)c(NC2=C(c3ccccc3)C(=O)c3ccccc32)c1 | ? | -20% | -14%[7.34 µM] | ? | -14%[46.1 µM] | -63*
CC(=O)Nc1ccc(NC(=O)c2cc(-c3cc(C)cc(C)c3O)n[nH]2)cc1 | . | -30% | . | . | . | ?
CCOC(=O)SC1=N/C(=C\c2ccc(N(C)C)cc2)C(=O)S1 | . | 11% | . | -1% | ? | 54
Cc1ccc(C(=O)OCC(=O)Nc2nc(-c3ccccc3)cs2)cc1NC(=O)c1ccco1 | ? | 25µM* | ? | ? | ? | -26
CCC(=O)N1CCc2cc(Br)cc(S(=O)(=O)N(CC)Cc3ccccc3)c21 | -13% | -7% | -1% | 4%[46.1 µM] | 15%[46.1 µM] | 6
CCN(CC(=O)Nc1c(F)cccc1F)C(=O)C1CCN(c2ncnc3sc(C)c(C)c23)CC1 | ? | ? | -19% | ? | ? | -31
O=C(Cc1ccc(Cl)c(Cl)c1)N1CCCCC1CN1CCCC1 (stereo unspecified) | -24% | -26% | -9% | 8.9µM* | ? | .
CC(=O)N1CCN(c2ccc(NC(=O)c3ccc4c(c3)OCCO4)cc2Cl)CC1 | i | ? | -12% | ? | ? | -11
O=c1c2c(nc3c(-c4ccc(Cl)cc4)c[nH]n13)CCCC2 | ? | 22µM* | 4.5µM* | ? | 10µM* | -78*
CC1CCC(C(C)C)C(OC(=O)Cn2c(-c3ccccc3)[n+](C)c3ccccc32)C1 (stereo unspecified) | ? | 13µM* | ? | 5.8µM* | 7.1µM* | -100*
COc1ccc(C(=O)NC(=S)NNC(=O)c2ccccc2O)cc1 | 13µM* | 10% | ? | 13µM* | -4% | 39
COc1cc(C)c(CN2CCc3nnc(C(C)NC(=O)c4cc(F)ccc4F)n3CC2)cc1C (stereo unspecified) | -19% | -16% | -18% | . | . | .
CCc1c(-c2ccc(Cl)cc2)ncn1Cc1cccc(-c2ccccc2)c1 | ? | ? | ? | . | . | -35
Cc1cccc(N2CCN(c3ccc4cc(S(=O)(=O)N5CCC(C)CC5)ccc4n3)CC2C)c1 (stereo unspecified) | -29% | ? | -20% | . | -2%[46.1 µM] | -3
COc1ccc(N2CCN(c3ncnc4scc(-c5ccc(C)cc5)c34)CC2)cc1 | -16% | ? | -6% | ? | 10µM* | -64*
SMILES | VACV mCherry inh | FMDV antiviral | Vaccinia Venus | Marburg entry inh | Lassa entry inh | HCMV antiviral
COc1ccc(NS(=O)(=O)c2ccc(N3CCOCC3)c(NC(=O)c3ccccc3Cl)c2)cc1 | -25% | 67% | -10% | ? | 1.6µM* | -13
Cc1ccc(NC(=O)N(Cc2cccs2)Cc2cc3cc4c(cc3[nH]c2=O)OCO4)cc1 | . | . | . | -25% | -4% | 18
COc1ccc(-c2nc3c(c(SCC(=O)Nc4cccc(O)c4)n2)Cc2c(CO)cnc(C)c2O3)cc1 | -5% | -17% | -9% | . | ? | -63*!
CC(=O)Oc1cccc(Nc2ncnc3ccccc23)c1 | . | -8% | . | . | . | 36
Cc1onc(-c2ccccc2)c1C(=O)Nc1cc(C(F)(F)F)ccc1N1CCOCC1 | ? | -26% | ? | ? | ? | -34
COc1ccc(CCNC(=O)Cn2ncc3c(=O)oc4ccccc4c32)c(OC)c1 | 1% | -19% | 0% | 2%[46.1 µM] | -26%[46.1 µM] | 3
O=C(c1ccc2c(=O)n(CCc3ccccc3)c(=O)[nH]c2c1)N1CCN(c2ccccc2)CC1 | -4% | -26% | -2% | 10%[46.1 µM] | ? | .
COc1cccc(/C=N/Nc2ncnc(Cl)c2N)c1O | 3.5µM* | -10% | 5µM* | 2.5µM* | 3.7µM* | -97*
NC[C@@H]1O[C@H](O[C@H]2[C@H](O)[C@H](O[C@H]3[C@@H](O)[C@H](N)C[C@H](N)[C@H]3O[C@H]3O[C@H](CN)[C@H](O)[C@H](O)[C@H]3N)O[C@@H]2CO)[C@@H](N)[C@@H](O)[C@@H]1O | . | -15%[16.9 µM] | . | . | . | .
COc1ccc(-c2cc(C(C)=O)c(C)n2CCC(=O)Nc2cc(Cl)ccc2C)cc1 | -11% | -9% | -6% | . | -24%[46.1 µM] | 0
CC1(C(=O)NCc2ccccc2)CN(S(C)(=O)=O)CC(=O)N1CCCn1ccnc1 (stereo unspecified) | -9% | 4% | 0% | . | . | 7
Cc1ccc(S(=O)(=O)N/N=C\c2ccccc2OCc2ccccc2)cc1 | -27% | . | ? | ? | ? | -74*
CCCCOc1ccc(CS[C@@H](CC(=O)O)C(=O)O)cc1 | . | . | . | 5% | . | .
COc1ccc(N2C3=C(CC4=C2CCCC4=O)C(=O)CCC3)cc1 | i | ? | -10% | -4% | -16% | ?
O=[N+]([O-])c1cccc(C=Nc2cccc3ccccc23)c1O | ? | -4% | -4% | ? | 6%[46.1 µM] | 29
CCCCC[n+]1ccn(C2=C([O-])c3ccccc3C(=O)/C2=N\S(=O)(=O)c2ccc(Br)cc2)c1 | . | -6% | . | . | . | -24
c1ccc(N2CCN(c3c4c(nc5ncnn35)CCC4)CC2)cc1 | . | ? | . | ? | -6% | -62*
S=C(Nc1ccccc1)Nc1ccc(OCc2ccc(Cl)cc2Cl)cc1 | . | 0.32µM* | . | ? | ? | -80*
C[C@H](N)CN1CCc2ccc(Br)cc21 | -12% | -27% | -19% | 3.5µM* | ? | ?
O=C(c1ccccc1)N1CCOC(O)(c2ccccc2)C1c1ccccc1 (stereo unspecified) | -24% | 18% | -10% | -4% | 23%[46.1 µM] | -61*
CCN(C(=O)CCS(=O)(=O)c1cccc2nonc12)c1ccc(C)c(C)c1 | -12% | 13% | -20% | ? | -7% | -19
Cc1sc2ncn(CC(=O)NCC(=O)N3CCN(c4ccc(F)cc4)CC3)c(=O)c2c1C | -13% | -17% | 5% | 9%[46.1 µM] | 10%[46.1 µM] | -11
CCC[C@H]1[C@@H](NS(=O)(=O)c2cccc([N+](=O)[O-])c2)CC[C@@]23CCCN2C(=O)CCC[C@@H]13 | . | . | . | . | . | 18
CC(=O)c1c(C)[nH]c(C(=O)CN2CCN(S(=O)(=O)c3ccccc3F)CC2)c1C | -26% | 18µM* | -18% | ? | ? | ?
NC(=O)CC(NC(=O)Cc1cccc2ccccc12)c1ccc(NCCOc2ccccc2)c([N+](=O)[O-])c1 (stereo unspecified) | -28% | 0% | ? | . | . | -68*
S=C(NCCc1ccccc1)NN=C1CCCCCC1 | -19% | 54% | -6% | 19%[46.1 µM] | -2% | -92*
Cc1ccc(-c2cc3nccc(-c4cc([N+](=O)[O-])ccc4O)n3n2)cc1 | -21% | -11% | -11% | -5%[46.1 µM] | ? | -63*
